Measured values as given in PubChem BioAssay AID1159580 (chemical genetic matrix, 2015).
“And” between values parts separate entries of the source, which are not always exact repeats. Equal values may be shown once. Among all 5,500 compounds or so, about 2,000 (36%) were called active. Not shown: some 18% with an inconclusive outcome. Cut-off read from the data, not from the text of the source: active = normalized growth mostly below about 0.91 (no sharp cut-off); inconclusive = no clear call, values can overlap the other calls; inactive = mostly above about 0.92. This is one part of the list.

Experiment: chemical genetic growth profiling, strain panel (AID 1159580);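 note: tested at 20 µM; growth read once vehicle control cultures reached saturation at 30 °C; 1 = growth at the plate median or of vehicle wells; lower values mean less growth of the strain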
Details: S. cerevisiae deletion strains, growth OD

Measured: normalized growth

C[C@H](CCC(=O)O)[C@H]1CCC2C3C(CC[C@@]21C)[C@@]1(C)CC[C@@H](O)C[C@H]1C[C@@H]3O (stereo partly specified)
active: locus YDR137W, strain rgp1, hits give low values 0.821
inactive: locus YAL013W, strain DEP1, hits give low values 0.984 | locus YAL021C, strain ccr4, hits give low values 1.02 | locus YAL026C, strain drs2, hits give low values 0.997 | locus YAL030W, strain snc1, hits give low values 0.983 | locus YBL061C, strain skt5, hits give low values 0.986 | locus YBR009C, strain hhf1, hits give low values 1.03 | locus YBR021W, strain FUR4, hits give low values 0.988 | locus YBR023C, strain chs3, hits give low values 0.987 | locus YBR171W, strain sec66, hits give low values 0.961 | locus YBR229C, strain ROT2, hits give low values 0.985 | locus YBR231C, strain swc5, hits give low values 0.996 | locus YBR279W, strain paf1, hits give low values 1 | locus YCL011C, strain gbp2, hits give low values 1.02 | locus YCL016C, strain dcc1, hits give low values 1.04 | locus YCL029C, strain bik1, hits give low values 0.963 | locus YCL069W, strain vba3, hits give low values 0.991 | locus YCR088W, strain abp1, hits give low values 0.989 | locus YDL005C, strain med2, hits give low values 0.989 | locus YDL035C, strain GPR1, hits give low values 0.992 | locus YDL040C, strain nat1, hits give low values 0.983 | locus YDL074C, strain BRE1, hits give low values 0.946 | locus YDL101C, strain DUN1, hits give low values 0.986 | locus YDL134C, strain PPH21, hits give low values 0.981 | locus YDL185W, strain tfp1, hits give low values 0.972 | locus YDL192W, strain arf1, hits give low values 0.979 | locus YDR001C, strain nth1, hits give low values 0.982 | locus YDR069C, strain doa4, hits give low values 0.954 | locus YDR101C, strain arx1, hits give low values 0.986 | locus YDR150W, strain NUM1, hits give low values 0.997 | locus YDR159W, strain sac3, hits give low values 1.04 | locus YDR162C, strain NBP2, hits give low values 0.989 | locus YDR195W, strain ref2 0.94 | locus YDR297W, strain sur2, hits give low values 0.989 | locus YDR318W, strain mcm21, hits give low values 0.977 | locus YDR334W, strain swr1, hits give low values 0.961 | locus YDR335W, strain msn5, hits give low values 0.981 | locus YDR388W, hits give low values 0.98 | locus YDR392W, strain spt3, hits give low values 1.1 | locus YDR502C, strain sam2, hits give low values 0.984 | locus YEL003W, strain gim4, hits give low values 0.976 | locus YEL037C, strain rad23, hits give low values 1 | locus YEL061C, strain CIN8 (second series), hits give low values 0.983 | locus YEL061C, strain CIN8, hits give low values 0.99 | locus YER015W, strain faa2, hits give low values 1.03 | locus YER016W, strain bim1, hits give low values 0.998 | locus YER110C, hits give low values 0.984 | locus YER111C, strain swi4, hits give low values 0.979 | locus YER155C, strain BEM2 (second series), hits give low values 1.02 | locus YER155C, strain BEM2, hits give low values 0.99 | locus YER167W, strain BCK2, hits give low values 0.988 | locus YFR010W, strain ubp6, hits give low values 0.969 | locus YGL078C, strain dbp3, hits give low values 0.967 | locus YGL086W, strain mad1, hits give low values 0.985 | locus YGL167C, strain pmr1, hits give low values 0.974 | locus YGL173C, strain kem1, hits give low values 0.951 | locus YGL227W, strain vid30, hits give low values 0.998 | locus YGL240W, strain doc1, hits give low values 0.982 | locus YGL248W, strain PDE1, hits give low values 0.996 | locus YGL253W, strain hxk2, hits give low values 1.02 | locus YGR078C, strain PAC10, hits give low values 0.99 | locus YGR135W, strain pre9, hits give low values 0.975 | locus YGR229C, strain SMI1, hits give low values 0.99 | locus YGR252W, strain gcn5, hits give low values 1.09 | locus YHR013C, strain ard1, hits give low values 1.03 | locus YHR027C, strain rpn1, hits give low values 1 | locus YHR030C, strain SLT2, hits give low values 1 and 0.948 | locus YHR079C, strain IRE1 (second series), hits give low values 0.974 | locus YHR079C, strain IRE1, hits give low values 0.945 | locus YHR094C, strain hxt1, hits give low values 0.982 | locus YHR129C, strain ARP1, hits give low values 1 | locus YHR142W, strain chs7, hits give low values 0.999 | locus YHR200W, strain rpn10, hits give low values 1 | locus YIL066C, strain RNR3, hits give low values 0.98 | locus YIL073C, strain SPO22, hits give low values 1.01 | locus YIL125W, strain kgd1, hits give low values 0.992 | locus YIR030C, strain dcg1, hits give low values 0.982 | locus YJL092W, strain hpr5, hits give low values 0.985 | locus YJL095W, strain BCK1 (second series), hits give low values 0.988 | locus YJL095W, strain BCK1, hits give low values 0.95 and 0.958 | locus YJL115W, strain asf1, hits give low values 0.984 | locus YJL129C, strain trk1, hits give low values 0.99 | locus YJL134W, strain LCB3, hits give low values 0.994 | locus YJL154C, strain vps35, hits give low values 0.983 | locus YJL164C, strain tpk1, hits give low values 1.04 | locus YJL166W, strain qcr8, hits give low values 0.933 | locus YJL168C, strain set2, hits give low values 0.982 | locus YJL187C, strain SWE1 (second series), hits give low values 0.975 | locus YJR043C, strain POL32, hits give low values 0.985 | locus YJR066W, strain TOR1, hits give low values 0.937 | locus YJR075W, strain HOC1, hits give low values 0.991
